# Laboratory results published in PubChem BioAssay AID624351 (Southern Research Specialized Biocontainment Screening …, 2012).
# About 1,400 (58%) of roughly 2,400 compounds were called active.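 The calls were made as follows: active = inhibition of 30% or more at any tested dose; inconclusive = primary hits over the limit that were never retested; inactive = the rest.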 So high a share suggests a set chosen from earlier hits. This is one part of the list.
# Test: ADP Hunter readout inhibition without MgcRacGAP – biochemical, coupled enzyme counter-screen, artefact control for MgcRacGAP inhibitor project, dose response (AID 624351);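 also: signal is the ADP detection kit reading of free GDP without any GAP enzyme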
# Conditions: fluorescence, no MgcRacGAP; series mostly up to 80 µM
row,Structure (SMILES),IC50
1,Cc1ccc(-n2sc3cc(F)ccc3c2=O)c(C)c1,inactive
2,CC(=C/c1ccccc1)/C=N/n1c(-c2ccco2)n[nH]c1=S,66.7 µM (active)
3,O=C(C[n+]1ccccc1)N/N=C/c1ccc(O)cc1,81.2 µM (active)
4,N=C1/C(=C\c2ccc(Br)o2)C(=O)N=C2SC(CC(=O)N3CCOCC3)=NN12,inactive
5,S=c1[nH]c2ccccc2n2c(=S)[nH]nc12,51.8 µM (active)
6,CCN(CC)S(=O)(=O)c1cccc(NC(=O)CNC2CCCCCC2)c1,inactive
7,Cn1c(N2CCOCC2)c(/C=N/O)c2ccccc21,60.1 µM (active)
8,O=C(/C=C/c1ccc(O)c(O)c1)c1ccc(S(=O)(=O)N2CCCCCC2)cc1,inactive
9,CC1=NOC(=O)/C1=C\c1ccc(-c2ccc(Cl)c(C(=O)O)c2)o1,inactive
10,COc1cc(OC)cc(C(=O)N2CCN(Cc3ccc4c(c3)OCO4)CC2)c1,inactive
11,O=C(N/N=C/c1ccc(O)cc1)c1csc2ccccc12,43.1 µM (active)
12,COc1cc(/C=N/NC(=O)c2cccc(N3CCCC3=O)c2)ccc1O,34.1 µM (active)
13,COc1cc2c(CCNC(C)=O)c[nH]c2cc1O,50.7 µM (active)
14,c1cc2c(cc1CN1CCN(C3CCCCCC3)CC1)OCO2,inactive
15,Cc1ccsc1/C=N/Nc1nc2ccccc2[nH]1,26 µM (active)
16,Cc1ccc(OCCCN2CCCC2)c(C)c1,inactive
17,O=[N+]([O-])/C=C/c1cc2ccccc2[nH]1,inactive
18,COc1cc(/C(C)=N/NC(=O)C(O)(c2ccccc2)c2ccccc2)ccc1O,79.7 µM (active)
19,COc1cc(/C=N/NC(=O)c2cc3ccccc3[nH]2)ccc1O,20.8 µM (active)
20,OCC1CCCN(C(=S)Nc2ccc(Nc3ccccc3)cc2)C1 (configuration not stated),41.7 µM (active)
21,O=C(CNCc1ccccn1)N1CCc2ccccc2C1,inactive
22,CN1C(=O)NC(c2ccc(O)cc2)C2=C1CN(c1ccc(O)cc1)C2=O (configuration not stated),44.7 µM (active)
23,COc1cc(/C=N/NC(=O)CCC(=O)Nc2ccc(F)cc2)ccc1O,36.4 µM (active)
24,CCOC(=O)C1=C(C)Nc2ccc(C)cc2S1,79 µM (active)

row,Structure (SMILES),IC50
1,NS(=O)(=O)c1ccc(Nc2nc(-c3ccc(O)cc3)cs2)cc1,20.9 µM (active)
2,CC(=O)Nc1ccc(S(=O)(=O)Nc2ccc(Nc3ccccc3)cc2)cc1,80.7 µM (active)
3,COc1cc(/C=N\NC(=O)c2c(C)nc3cc(C)ccn23)ccc1O,50.4 µM (active)
4,COC(=O)c1ccc(CNC(=O)COC(=O)/C=C/c2ccc(O)c(OC)c2)cc1,31 µM (active)
5,COc1cc(OC)cc(C(=O)N2CCN(Cc3ccccc3Br)CC2)c1,inactive
6,COc1cc(/C=N/NC(=O)C(=O)N2CCCC2)ccc1O,40.8 µM (active)
7,COc1cc(-c2nc3ccccn3c2NCC2CCCO2)ccc1O (configuration not stated),inactive
8,CN(C)CCCC1Sc2ccccc2Sc2ccccc21 (configuration not stated),inactive
9,OCCN1CCN(Cc2ccc3ccccc3c2)CC1,inactive
10,O=C1C(Cl)=C(NCCc2ccccc2)C(=O)c2ccccc21,inactive
11,Cc1cccn2c(=S)[nH]nc12,13.4 µM (active)
12,O=c1oc2ccccc2cc1-c1csc(Nc2ccc(O)cc2)n1,58 µM (active)
13,O=c1/c(=C/c2ccc(O)cc2)sc2n1CCCN=2,21.7 µM (active)
14,CCN1/C(=C/c2ccc3cc(C)ccc3[n+]2CC)Sc2cc(C)ccc21,inactive
15,COc1nc(N)nc(NC(=O)c2cccs2)c1N=O,inactive
16,CN(C)C(=S)N=c1ssc(=S)n1Cc1cccnc1,inactive
17,COc1ccc2c(C)cc3n[nH]c(=S)n3c2c1,15.8 µM (active)
18,COCCNC(=O)CN(C(=O)Cn1nnc2ccccc21)c1ccc(C)cc1,inactive
19,CCN(CC)CCOC(=O)c1ccc(N/C=C(/C#N)c2nc(-c3ccc(OC)c(OC)c3)cs2)cc1,inactive
20,Cc1c(Cl)cccc1Nc1n[nH]c(=S)s1,78.7 µM (active)
21,COc1ccc(N2CCN(C(=O)c3ccc(CS(=O)c4cccc(Cl)c4)o3)CC2)cc1 (configuration not stated),inactive
22,COC(=O)c1cc(NCc2c(F)cccc2Cl)ccc1N1CCOCC1,inactive
23,COc1cccc(C(=O)N2CCN(C3CCCCC3)CC2)c1,inactive
24,COc1cc(/C=N/n2cnnc2)ccc1OC(=O)c1cccnc1,inactive

row,Structure (SMILES),IC50
1,C=CCn1c(SCC(=O)c2ccc(O)c(O)c2)nnc1-c1cccc(OC)c1,68 µM (active)
2,Cc1cc(C)nc(N/N=C/c2c[nH]c3ccccc23)n1,55.4 µM (active)
3,CCOC(=O)C1CCCN(C(=S)Nc2ccc(Nc3ccccc3)cc2)C1 (configuration not stated),55.1 µM (active)
4,COc1cc(/C=C2\SC(N)=NC2=O)ccc1O,16.4 µM (active)
5,CCOC(=O)c1[nH]c2ccccc2c1NC(=S)Nc1ccccc1C,45.3 µM (active)
6,Nc1ccc2c(c1)Nc1ccccc1CC2,37.8 µM (active)
7,Cn1c(=O)[nH]c(N)c(Br)c1=O,inactive
8,CCc1cc(/C(Cc2csc(C)n2)=N/O)c(O)cc1O,33.2 µM (active)
9,O=C(O)c1cccc2cccc(-c3c4ccc(=O)c(O)c-4oc4c(O)c(O)ccc34)c12,inactive
10,CCn1c(=O)n(CC)c2cc(N3CCCC3)c(NC(=O)c3cccc(Cl)c3)cc21,inactive
11,COc1cc(/C=C/C(=O)OCC(=O)NC(=O)NC(C)C)ccc1O,42.8 µM (active)
12,O=C(CNCc1ccccn1)Nc1cc(C(F)(F)F)ccc1N1CCOCC1,inactive
13,COc1cc(/C=N/Nc2nc(C)cc(C)n2)ccc1O,60.7 µM (active)
14,COc1ccc(NC(=O)/C(Cl)=C(/Cl)S(=O)Cc2ccccc2)cn1 (configuration not stated),inactive
15,CSc1ccccc1NC(=O)CNCCCN1CCOCC1,inactive
16,CCOC(=O)C1=C(C)Nc2ccccc2S1,41.3 µM (active)
17,COc1cc(/C=N/NC(=O)c2cc(-c3c(C)nn(-c4ccccc4)c3C)n[nH]2)ccc1O,38.8 µM (active)
18,C=CCSC1=NC(=O)/C(=C/c2cccs2)S1,inactive
19,COC(=O)C1=C(C)N(Cc2ccco2)C(=O)C1,inactive
20,c1coc(CSSCc2ccco2)c1,inactive
21,Cc1ccc(NC(=O)CNCC(c2ccccc2)N(C)C)cc1F (configuration not stated),inactive
22,O=C(NCc1ccco1)c1sc(=S)n2c1[nH]c(=O)c1ccccc12,inactive
23,COc1ccccc1OCCCCCCN1CCOCC1,inactive
24,COc1ccc(-c2cnnc(N/N=C/c3ccc(O)c(O)c3)n2)cc1,73.9 µM (active)
